{"source": "the supplement of paper PMC8728848", "binders": {"B1": {"name": "Gal 10 (Homo sapiens), Q05315 (protein)", "chain": "MSLLPVPYTEAASLSTGSTVTIKGRPLVCFLNEPYLQVDFHTEMKEESDIVFHFQVCFGRRVVMNSREYGAWKQQVESKNMPFQDGQEFELSISVLPDKYQVMVNGQSSYTFDHRIKPEAVKMVQVWRDISLTKFNVSYLKR"}}, "biological_target": "Neu5Gc(a2-6)Gal(b1-4)GlcNAc", "assay": "glycan array binding signal (z-score within array); higher = stronger binding", "details": "glycan notation: IUPAC condensed, linker removed", "summary_of_the_method": "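Arrays were curated from the Consortium for Functional Glycomics database, 3228 in total, and kept only where the protein sequence was available. Binding is expressed as a within-array Z-score. This score was averaged across arrays of the same protein sequence at different concentrations or buffers and across linkers, and negative values can be read as non-binding.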", "note": "About 410 targets per protein were measured; listed, in parts, are those with the strongest signals and a random draw of the rest.", "data": [{"binder": "B1", "values": [{"measurement": "glycan array binding signal (z-score)", "result": -0.495}]}]}
